{
  "source": "PubChem BioAssay (Tox21)",
  "note": "Results filed as inconclusive are left out. Values without a mark were called inactive. Activity calls are given as the source filed them. Calls follow the shape of the full dose curve. % is scaled to controls: 0 for no effect and ±100 for the full control effect; potency is read from the fitted curve at half-maximal effect.",
  "data": [
    {"assay": "p53 small molecule agonists, cell-based qHTS assay with human liver microsomes: qHTS cell viability counter screen (AID 1963579); also: nearly all actives have a fitted effect of over 45% in size", "conditions": "p53RE-bla HCT-116 viability, ATP luminescence, 16 h, HLM; series mostly up to 66 µM; activity change, negative = cytotoxicity: at the top concentration", "from_the_text": "National Center for Advancing Translational Sciences [NCATS]\nDivision of Preclinical Innovation [DPI]\nU.S. Environmental Protection Agency [EPA]\nNational Institutes of Environmental Health Sciences [NIEHS]\nNational Toxicology Program [NTP]\nU.S. Food and Drug Administration [FDA]\np53, a tumor suppressor protein, is activated following cellular insult, including DNA damage and other cellular stresses. The activation of p53 regulates cell fate by inducing DNA repair, cell cycle arrest, apoptosis, or cellular senescence. The activation of p53, therefore, is a good indicator of DNA damage and other cellular stresses. […] The activation of the reporter gene under culture conditions can be detected by fluorescence intensity. This cell line was used to screen the Tox21 10K compound library in the condition of presence of human liver microsomes and to identify agonists that activate the p53 signaling pathway after in vitro metabolic activation (Ooka et al., Archive of Toxicology 96:1975-1987, 2022).\nTox21 Assay Protocol Summary:\nThe p53RE-bla cells were dispensed at 4,000cells/3ul/well in 1536-well black-clear bottom plates. After the assay plates were incubated at 37 C, 5% CO2 incubator for 5 hours, 23 nL of compounds dissolved in DMSO, positive controls or DMSO only was transferred to the assay plate. Following compound addition, 3 uL of human liver microsomes (XenoTech, Kansas City, KS) at final concentration of 0.5 mg/mL and 1uL of B-Nicotinamide adenine dinucleotide 2'-phosphate (NADPH) at final concentration of 0.5 mg/mL were transferred to the assay plate. The plates were incubated at 37 C for 16 hours. 1 uL of LiveBLAzer detection mixture was added to each well and the plates were incubated at room temperature in the dark for 2 h. Fluorescence intensity at 460 and 530 nm emission and 405 nm excitation were measured by an Envision plate reader. For cell viability readout that measures cytotoxicity, 4 ul/well of CellTiter-Glo reagent was added into the assay plates using a Flying Reagent Dispenser. After 30 min incubation at room temperature, the luminescence intensity in the plates was measured using a ViewLux plate reader.", "values": [
      {"molecule": "Cn1[nH]nnc1=S", "activity change, negative = cytotoxicity": "5.91%"},
      {"molecule": "COC(=O)C1=CCCN(C)C1", "activity change, negative = cytotoxicity": "30.9% [at 30.3 µM]"},
      {"molecule": "O=c1oc2ccccc2c(O)c1C1CCCc2ccccc21", "note": "(stereo not given)", "activity change, negative = cytotoxicity": "-10.7%"},
      {"molecule": "CC(C)(CCl)C(=O)Cl", "Potency": "18.2 µM (active)"},
      {"molecule": "CCC(C)(C)c1cc(-n2nc3ccccc3n2)c(O)c(C(C)(C)CC)c1", "activity change, negative = cytotoxicity": "-18.1%"},
      {"molecule": "Clc1cc(Cl)c(Cl)c(Cl)c1", "activity change, negative = cytotoxicity": "2.78%"},
      {"molecule": "C=C(C)C(=O)OCCCCOC(=O)C(=C)C", "activity change, negative = cytotoxicity": "9.14%"},
      {"molecule": "COC(=O)C1(O)c2ccccc2-c2ccccc21", "activity change, negative = cytotoxicity": "2.98%"},
      {"molecule": "COC(=O)/C=C(\\C)OP(=O)(OC)OC", "activity change, negative = cytotoxicity": "-17.8%"},
      {"molecule": "NC1=NC(=O)C(c2ccccc2)O1", "note": "(stereo not given)", "activity change, negative = cytotoxicity": "-11.9% [at 30.3 µM]"},
      {"molecule": "N#Cc1c2ccccc2cc2ccccc12", "activity change, negative = cytotoxicity": "-0.574%"},
      {"molecule": "C[C@H](CN1CCOCC1)C(C(=O)N1CCCC1)(c1ccccc1)c1ccccc1", "activity change, negative = cytotoxicity": "-1.38%"},
      {"molecule": "CCOC(=O)C(Cl)Cc1cc(-n2nc(C)n(C(F)F)c2=O)c(F)cc1Cl", "note": "(stereo not given)", "activity change, negative = cytotoxicity": "0.705%"},
      {"molecule": "N#CC(C#N)=Cc1ccc(O)c(O)c1", "activity change, negative = cytotoxicity": "1.96% [at 30.3 µM]"},
      {"molecule": "C[C@H]1CNCCc2ccc(Cl)cc21", "activity change, negative = cytotoxicity": "4.69% [at 30.3 µM]"},
      {"molecule": "C/C(=C\\c1ccccc1)[N+](=O)[O-]", "activity change, negative = cytotoxicity": "-0.978%"},
      {"molecule": "Nc1c(Cl)c(F)nc(OCC(=O)O)c1Cl", "activity change, negative = cytotoxicity": "0.242%"},
      {"molecule": "CCC(C(N)=O)N1CCCC1=O", "note": "(stereo not given)", "activity change, negative = cytotoxicity": "-3% [at 30.3 µM]"},
      {"molecule": "CC(C)C(Br)C(=O)NC(N)=O", "note": "(stereo not given)", "activity change, negative = cytotoxicity": "0.639% [at 30.3 µM]"},
      {"molecule": "CC(C)(C)c1ccc(OP(=O)(Oc2ccccc2)Oc2ccccc2)cc1", "activity change, negative = cytotoxicity": "-23.5%"},
      {"molecule": "CCOP(=S)(OCC)SCS(=O)(=O)CC", "activity change, negative = cytotoxicity": "1.53%"},
      {"molecule": "CCOC(=O)CC(=O)CCl", "activity change, negative = cytotoxicity": "3.12%"},
      {"molecule": "C[C@]12CC[C@H]3[C@@H](CCC4=CC(=O)CC[C@@]43C)[C@@H]1CC[C@@H]2C(=O)O", "activity change, negative = cytotoxicity": "3.61% [at 30.3 µM]"},
      {"molecule": "Oc1ccc(Cc2ccc(O)cc2)cc1", "activity change, negative = cytotoxicity": "-5.27%"},
      {"molecule": "N#Cc1sc2c(=O)c3ccccc3c(=O)c=2sc1C#N", "Potency": "5.13 µM (active)"},
      {"molecule": "O=C(Cc1ccccc1)OCCc1ccccc1", "activity change, negative = cytotoxicity": "-0.296%"},
      {"molecule": "O=CC=O", "activity change, negative = cytotoxicity": "0.727%"},
      {"molecule": "SCc1ccccc1", "activity change, negative = cytotoxicity": "3.95%"},
      {"molecule": "CC1COC(Cn2cncn2)(c2ccc(Oc3ccc(Cl)cc3)cc2Cl)O1", "note": "(stereo not given)", "activity change, negative = cytotoxicity": "-7.86%"},
      {"molecule": "O=C(O)/C=C\\C(=O)O", "Potency": "inactive"},
      {"molecule": "C=CC(=O)OCCCCOC(=O)C=C", "activity change, negative = cytotoxicity": "14.6%"},
      {"molecule": "O=C(CCCN1CCC2(CC1)C(=O)NCN2c1ccccc1)c1ccc(F)cc1", "activity change, negative = cytotoxicity": "-1.63% [at 30.3 µM]"},
      {"molecule": "CC(C)NCC(O)c1ccccc1Cl", "note": "(stereo not given)", "activity change, negative = cytotoxicity": "-7.37% [at 30.3 µM]"},
      {"molecule": "CCN(CC)C(=O)Cl", "activity change, negative = cytotoxicity": "0.448%"},
      {"molecule": "CSc1ccc(C(=O)C(C)(C)N2CCOCC2)cc1", "activity change, negative = cytotoxicity": "-4.84%"},
      {"molecule": "CC1NCCOC1c1ccccc1", "note": "(stereo not given)", "activity change, negative = cytotoxicity": "1.19% [at 30.3 µM]"},
      {"molecule": "ClC(Cl)C(Cl)(Cl)Cl", "activity change, negative = cytotoxicity": "2.05%"},
      {"molecule": "NCC(CC(=O)O)c1ccc(Cl)cc1", "note": "(stereo not given)", "activity change, negative = cytotoxicity": "-3.85% [at 0.249 µM]"},
      {"molecule": "CCOC(=O)CCl", "activity change, negative = cytotoxicity": "-9.13%"},
      {"molecule": "FC(F)(F)c1cccc(C2=CCN(CCc3ccc4ccccc4c3)CC2)c1", "activity change, negative = cytotoxicity": "0.574% [at 30.3 µM]"}
    ]}
  ]
}
